Source: PubChem BioAssay AID624330 (Southern Research Specialized Biocontainment Screening …, 2012)
The campaign covered roughly 340,000 compounds. About 2,100 (0.62%) were called active.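 Rule for the calls: active = first-screen hits whose inhibition reached a set limit at any dose in the follow-up dose series; inconclusive = inhibition above the set first-screen limit but never retested; inactive = the rest.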 These entries were drawn from the full list. Results with a measured potency or affinity are listed apart.

The compounds below were run against Rac GTPase-activating protein 1 (Homo sapiens) (UniProt Q9H0H5) (assay: blockers of MgcRacGAP-driven Rac1 GTP hydrolysis – biochemical, ADP Hunter fluorescence, primary and confirmatory, confirmation (AID 624330;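 note: fluorescence reports GDP produced by GAP-driven GTP hydrolysis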)). Conditions: MgcRacGAP-stimulated Rac1 GTP hydrolysis, at 30 µM, hits give high values, GST-tagged Rac1 F28L mutant substrate.
Chain of Rac GTPase-activating protein 1 (Homo sapiens) (Q9H0H5 whole entry, looked up): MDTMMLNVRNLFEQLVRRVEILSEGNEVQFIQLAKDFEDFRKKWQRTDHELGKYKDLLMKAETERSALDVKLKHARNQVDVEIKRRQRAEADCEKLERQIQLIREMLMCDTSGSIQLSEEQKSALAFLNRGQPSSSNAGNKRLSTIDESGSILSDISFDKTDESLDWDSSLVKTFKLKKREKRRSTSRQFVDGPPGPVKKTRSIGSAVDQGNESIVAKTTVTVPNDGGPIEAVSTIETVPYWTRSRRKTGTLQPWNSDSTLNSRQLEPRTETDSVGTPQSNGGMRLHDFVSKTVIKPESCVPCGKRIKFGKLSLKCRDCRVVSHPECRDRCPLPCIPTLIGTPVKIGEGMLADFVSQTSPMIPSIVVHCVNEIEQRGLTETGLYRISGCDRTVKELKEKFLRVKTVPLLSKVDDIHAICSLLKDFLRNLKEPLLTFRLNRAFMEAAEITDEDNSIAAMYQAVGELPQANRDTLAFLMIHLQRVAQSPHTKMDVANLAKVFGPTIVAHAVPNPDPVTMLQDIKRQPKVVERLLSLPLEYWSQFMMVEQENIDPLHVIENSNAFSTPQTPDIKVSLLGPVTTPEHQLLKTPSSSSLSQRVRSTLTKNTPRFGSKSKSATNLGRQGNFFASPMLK

inhibition, inactive:
Cc1ccc(NC(=O)c2ccccc2F)cc1S(=O)(=O)N1CCCCCC1 -2.21%, CCn1c(CSc2nc3ccccc3s2)nnc1SCC(=O)c1ccc(Cl)cc1 -0.25%, CCn1c(CSc2nc3ccccc3s2)nnc1SCC(=O)c1ccc(O)cc1O 6.52%, COc1ccccc1N(CC(=O)NCC1CCCO1)C(=O)CCC(=O)Nc1cc(C)on1 (centres undefined) 2.95%, COc1ccc(-c2noc(CN(C)Cc3ccccc3)n2)cc1 15.4%, O=C(CCSCc1ccccc1Cl)NC1CCCCC1 5.37%, O=P(c1ccccc1)(c1ccccc1)c1cc(S(=O)(=O)O)ccc1O 5.95%, COc1ccccc1Nc1ccc(N)cc1 10.5%, Nc1ccc2c(O)cc(S(=O)(=O)O)cc2c1 19.4%, COc1ccccc1Nc1ccc(NS(=O)(=O)c2ccc(C(C)=O)cc2)cc1 23.2%, Nc1cccc2cc(S(=O)(=O)O)ccc12 20.9%, Nc1cc(S(=O)(=O)O)cc2ccc(S(=O)(=O)O)cc12 6.2%, O=Nc1c(O)ccc2cc(S(=O)(=O)O)ccc12 13.3%, O=C(O)c1cc2cc(S(=O)(=O)O)ccc2cc1O 6.33%, CCc1ccccc1NC(=O)c1ccc(NCCc2ccccc2)c([N+](=O)[O-])c1 10.6%, C/C(=N\NC(=O)c1cccs1)C(C)(C)C -0.86%, O=C(Nc1cccc(F)c1)Nc1ccnn1C1CCN(C(=O)c2ccccn2)CC1 4.39%, CC1CCCCC1NC(=O)c1ccco1 (centres undefined) 0.81%, COc1cccc(Oc2ccc3nnc(C(F)(F)F)n3n2)c1 -1.34%, C[C@@H](O)CNC(=O)c1[nH]cnc1C(=O)Nc1cccc(Cl)c1 16.2%, Nc1ccccc1-c1n[nH]c(=S)s1 25.6%, CCN(c1ccc(OC)cc1)S(=O)(=O)c1nnc(NC(=O)C(C)C)s1 3.54%, O=C(O)c1ccccc1C(=O)c1ccc(-c2ccccc2)cc1 8.16%, CCN1CCN(c2ccc(S(=O)(=O)N3CCOCC3)cc2NC(=O)c2ccccc2SC)CC1 3.45%, CCC(=O)Nc1cc(-c2nn(C)c(=O)c3ccccc23)ccc1OC 5.48%, O=C(COc1ncnc2cc([N+](=O)[O-])ccc12)NCCc1ccc(Cl)cc1 -7.58%, Cc1ccc(NC(=O)c2cc(NC(=O)c3ccco3)ccc2N2CCOCC2)cc1Cl -19.1%, O=S(=O)(c1ccccc1)c1cc(O)ccc1O 6.16%, Cc1cc(=O)oc2cc(Nc3ccccc3)ccc12 6.98%, O=S(=O)(O)c1cccc2cccc(Nc3ccccc3)c12 13.4%, CC(=O)Nc1ccc2c(O)cc(S(=O)(=O)O)cc2c1 6.64%, Cc1ccc(S(=O)(=O)Nc2ccc(O)c(S(=O)(=O)c3ccc(C)cc3)c2)cc1 6.97%, Nc1ccc(C(=O)Nc2ccc3c(O)cc(S(=O)(=O)O)cc3c2)cc1 14.1%, CCCN(CCC)C(=O)C1CCCN(S(=O)(=O)c2ccc3c(c2)oc(=O)n3C)C1 (centres undefined) 7.01%, O=C(COC(=O)Cc1ccc(Br)cc1)NC1CC1 4.98%, O=C(COc1ccc(Cl)cc1)N(Cc1ccccc1)c1nc(-c2ccccc2)cs1 9.03%, O=c1n(-c2ccccc2)c(=O)n2n1CCCC2 -0.32%, CCCCN(CC)CCCNC(=O)CC1Oc2ccccc2NC1=O (centres undefined) 0.11%, CCOc1ccccc1C(C(=O)NC1CCCC1)N(Cc1ccco1)C(=O)CNC(=O)c1ccco1 (centres undefined) 5.39%, O=C(CN1c2ccccc2Sc2ccccc21)NNC(=S)Nc1ccc(Cl)cc1 15.4%, CCOC(=O)C(CO)(NC(C)=O)C(=O)OCC 3.77%, COc1ccccc1OCc1cc(C(=O)N2CC3C[C@@H]4CC2C[C@H](C3)C4)no1 3.59%, CCOc1ccccc1NC(=O)C(NCCc1ccc(OC)cc1)c1ccccc1 (centres undefined) -0.19%, CCOc1ccccc1NC(=O)C(NCC1CCCCC1)c1ccccc1 (centres undefined) 4.44%, CCOc1ccccc1NC(=O)C(OC(=O)c1ccccc1)c1ccccc1 (centres undefined) 12.2%, CN(C)CCNC(C(=O)Nc1cc(Cl)cc(Cl)c1)c1ccccc1 (centres undefined) 5.37%, CCOc1ccccc1NC(=O)C(OC(=O)C1CC1)c1ccccc1 (centres undefined) -2.99%, CCC(C(=O)Nc1cccc(C(F)(F)F)c1)c1ccccc1 (centres undefined) 17.9%, CC(NC(=O)c1ccco1)C(=O)N1CCCCC1 (centres undefined) 3.98%, O=C(COC(=O)c1cccnc1Cl)NC1CCCCC1 4.82%, CC(C)Cc1cc(C(=O)N2CCN(c3ccc(F)cc3)CC2)no1 0.62%, COc1cccc(C(=O)NC(=S)Nc2ccccc2N2CCOCC2)c1 6.71%, COc1ccc(C)cc1S(=O)(=O)N1CCC(C(=O)NCCc2ccccc2)CC1 14.5%, COC(=O)c1ccc(Cl)c(NC(=O)CSc2nnc(-c3ccncc3)o2)c1 4.07%, OC1CCN(Cc2cn(Cc3ccccc3)nc2-c2cc3ccccc3o2)CC1 5.47%, O=C(Nc1ccc(Cl)cc1)Nc1nnc(CSCc2ccccc2Cl)s1 12.1%, CN(C(=O)COc1ccccc1)c1ccc([N+](=O)[O-])cc1 7.5%, Cc1ccccc1OCCNC(=O)c1ccco1 3.61%, Cc1ccc(C(=O)NCC(C)NC(=O)c2ccc(C)c(C)c2)cc1C (centres undefined) 4.02%, CCOc1ccc(N2CC(C(=O)NCc3ccco3)CC2=O)cc1 (centres undefined) -1.21%, Cc1onc(-c2ccccc2)c1C(=O)NC(=S)NNC(=O)c1ccncc1 0.31%, CCCN(C(=O)Cc1csc(-c2ccccc2)n1)C1CCS(=O)(=O)C1 (centres undefined) 4.87%, CCOC(=O)c1c(NC(=O)CN2CCN(C)CC2)sc(C(=O)Nc2ccccc2)c1C 8.53%, CCOC(=O)c1c(NC(=O)CSc2cccc[n+]2[O-])sc(C(=O)Nc2ccccc2)c1C 7.58%
